SMILES strings stand for the structures. About 79,000 compounds went through this panel and 15% of them were active in at least one assay; those are over-represented in the sample as a whole. Values without a mark were called inactive. Calls of active or inactive are those of the source. No stated cut-off is given here; in the data, active means growth inhibition above about 70%; inactive means the rest.

Assay [1] can be described thus: NCI Yeast Anticancer Drug Screen. Data for the rad50 strain (AID 155).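 Further: 0% = growth of vehicle-only cultures of the same strain.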 Conditions: S. cerevisiae rad50 strain growth inhibition, active compounds read high. The method, boiled down: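 Vehicle-treated cultures provide the reference for the growth inhibition reported for compound-exposed, repair-deficient yeast.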
Assay [2] in a line: NCI Yeast Anticancer Drug Screen. Data for the mec2-1 strain (AID 157). To be noted: S. cerevisiae mec2-1 strain, active compounds read high. In a few lines:
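Test agents were screened against the mec2-1 yeast strain, with defined DNA repair or cell cycle alteration. Growth was scored as inhibition against vehicle-only controls.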

Assay [3] is described as follows: NCI Yeast Anticancer Drug Screen. Data for the sgs1 mgt1 strain (AID 161).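 Further: 0% = growth of cultures given vehicle only.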 Conditions: S. cerevisiae sgs1 mgt1 strain, active compounds read high. In a few lines:
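Mutant yeast exposed to compound; growth scored against vehicle-only wells.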

Assay [4] in a line: NCI Yeast Anticancer Drug Screen. Data for the cln2 rad14 strain (AID 165).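 Further: 0% = growth equal to vehicle treated cultures.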 Conditions: S. cerevisiae cln2 rad14 strain, active compounds read high. In a few lines:
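Growth of compound-exposed yeast (cln2 rad14 genotype) measured and expressed as inhibition relative to vehicle.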

A short description of assay [5]: NCI Yeast Anticancer Drug Screen. Data for the mlh1 rad18 strain (AID 175). To be noted: S. cerevisiae mlh1 rad18 strain growth inhibition, active compounds read high. The method, boiled down:
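In this whole-cell yeast screen, a strain with altered DNA damage repair is challenged with compound, and its growth is measured against matched vehicle-treated controls.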

Assay [6] can be described thus: NCI Yeast Anticancer Drug Screen. Data for the bub3 strain (AID 167). To be noted: S. cerevisiae bub3 mutant strain, active compounds read high. The method, boiled down:
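Mutant yeast screening strain plus compound; vehicle-treated cultures serve as the 0% inhibition reference.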

[7] abbreviates: at 5.0 µM (retest, dose inferred, filed as 0.5).
[8] abbreviates: at 50.0 µM (retest, dose inferred, filed as 5.0).

With `O=C([O-])c1ccccc1[I+]c1ccc(C2CCCCC2)cc1`, the growth inhibition was 3% in assay [1] (setting [7]); 45% in assay [1] (setting [8]); 85.2% (active) in assay [1] (at 50.0 µM); 2% in assay [2] (setting [7]); 67% in assay [2] (setting [8]); 79.6% (active) in assay [2] (at 50.0 µM). The growth inhibition in assay [3] (setting [7]) was 22%; in assay [3] (setting [8]), 50%; in assay [3] (at 50.0 µM) it was 89.8% (active); in assay [4] (setting [7]) it was 3%; in assay [4] (setting [8]) it was 47%; in assay [4] (at 50.0 µM) it was 73.2% (active). Further, the figures for the growth inhibition in assay [5] (setting [7]), in assay [5] (setting [8]) and in assay [5] (at 50.0 µM) were 32%, 85% (active) and 89.9% (active), respectively.
For the compound `CC(C)(C)C(=O)CC(=O)C(F)(F)C(F)(F)C(F)(F)F.[Ag]`, the growth inhibition in assay [1] (setting [7]) was 97% (active); in assay [1] (setting [8]), 98% (active); in assay [1] (at 50.0 µM), 91.8% (active); in assay [2] (setting [7]), 99% (active); in assay [2] (setting [8]) it was 99% (active); in assay [2] (at 50.0 µM), 93% (active). The growth inhibition was 99% (active) in assay [3] (setting [7]); 99% (active) in assay [3] (setting [8]); 90% (active) in assay [3] (at 50.0 µM); 92% (active) in assay [4] (setting [7]); 99% (active) in assay [4] (setting [8]); 89.6% (active) in assay [4] (at 50.0 µM). The growth inhibition was 98% (active) in assay [5] (setting [7]), 98% (active) in assay [5] (setting [8]) and 88.4% (active) in assay [5] (at 50.0 µM).
In the case of `O=[N+]([O-])c1ccc(S(=O)(=O)N/N=C/C=C/c2ccccc2)cc1`, the growth inhibition in assay [1] (setting [7]) is 6%; in assay [1] (setting [8]), 13%; in assay [1] (at 50.0 µM), 71% (active); in assay [2] (setting [7]), 2%; in assay [2] (setting [8]), 17%; in assay [2] (at 50.0 µM), 37%. Further, the growth inhibition is 4% in assay [3] (setting [7]); 14% in assay [3] (setting [8]); 87.5% (active) in assay [3] (at 50.0 µM); -4% in assay [4] (setting [7]); 16% in assay [4] (setting [8]); 48.3% in assay [4] (at 50.0 µM). Also, the values for the growth inhibition in assay [5] (setting [7]), in assay [5] (setting [8]) and in assay [5] (at 50.0 µM) were 6%, 39% and 75.5% (active), respectively.
Take `S=C(Nc1ccccc1)[S][Sb]([S]C(=S)Nc1ccccc1)[c]1ccccc1`: the growth inhibition in assay [1] (setting [7]) was -5%; in assay [1] (setting [8]), 80% (active); in assay [1] (at 50.0 µM) it was 41.4%; in assay [2] (setting [7]), -6%; in assay [2] (setting [8]), 98% (active); in assay [2] (at 50.0 µM), 20%. For the same compound, the growth inhibition is -56% in assay [3] (setting [7]); 77% (active) in assay [3] (setting [8]); 43.1% in assay [3] (at 50.0 µM); -8% in assay [4] (setting [7]); 34% in assay [4] (setting [8]); 12.1% in assay [4] (at 50.0 µM). Besides, the growth inhibition in assay [5] (setting [7]) was -2%; in assay [5] (setting [8]) it was 94% (active); in assay [5] (at 50.0 µM), 63.4%.
With `CN(C)N=Nc1ccc(-c2ccccc2)cc1`, the growth inhibition in assay [1] (setting [7]) was 24%; in assay [1] (setting [8]) it was 95% (active); in assay [1] (at 50.0 µM) it was 87.8% (active); in assay [2] (setting [7]), 42%; in assay [2] (setting [8]) it was 92% (active); in assay [2] (at 50.0 µM), 78.3% (active). Besides, the growth inhibition was 6% in assay [3] (setting [7]); 60% in assay [3] (setting [8]); 81.8% (active) in assay [3] (at 50.0 µM); 30% in assay [4] (setting [7]); 85% (active) in assay [4] (setting [8]); 74.2% (active) in assay [4] (at 50.0 µM). The growth inhibition is 37% in assay [6] (setting [7]); 64% in assay [6] (setting [8]); 86.5% (active) in assay [6] (at 50.0 µM); 38% in assay [5] (setting [7]); 89% (active) in assay [5] (setting [8]); 84.5% (active) in assay [5] (at 50.0 µM).
Regarding `Cc1noc(NS(=O)(=O)c2ccc(NC(=S)/N=C/c3c(O)[nH]c(=O)[nH]c3=O)cc2)c1C`, the growth inhibition in assay [1] (setting [7]) is -1%; in assay [1] (setting [8]), -5%; in assay [1] (at 50.0 µM), 16.1%; in assay [2] (setting [7]), -18%; in assay [2] (setting [8]) it was -11%; in assay [2] (at 50.0 µM), 9.75%. The growth inhibition in assay [3] (setting [7]) is -8%; in assay [3] (setting [8]), -5%; in assay [3] (at 50.0 µM) it was 16.5%; in assay [4] (setting [7]), -24%; in assay [4] (setting [8]) it was -19%; in assay [4] (at 50.0 µM) it was 44.8%. Also, the growth inhibition is 4% in assay [6] (setting [7]); 10% in assay [6] (setting [8]); 6.05% in assay [6] (at 50.0 µM); 7% in assay [5] (setting [7]); -2% in assay [5] (setting [8]); 15.8% in assay [5] (at 50.0 µM).
In the case of `Nc1nc(=O)[nH]c([O-])c1N=O.Nc1nc(=O)[nH]c([O-])c1N=O.[Ag+].[Ag+]`, the growth inhibition was 37% in assay [1] (setting [7]); -25% in assay [1] (setting [8]); 96.8% (active) in assay [1] (at 50.0 µM); 44% in assay [2] (setting [7]); -8% in assay [2] (setting [8]); 98.7% (active) in assay [2] (at 50.0 µM). In addition, the growth inhibition in assay [3] (setting [7]) is 63%; in assay [3] (setting [8]), -28%; in assay [3] (at 50.0 µM), 92.9% (active); in assay [4] (setting [7]), 28%; in assay [4] (setting [8]), -17%; in assay [4] (at 50.0 µM), 98.8% (active). For the same compound, the growth inhibition was 76% (active) in assay [6] (setting [7]); -28% in assay [6] (setting [8]); 99.2% (active) in assay [6] (at 50.0 µM); 36% in assay [5] (setting [7]); -21% in assay [5] (setting [8]); 96.9% (active) in assay [5] (at 50.0 µM).
With `OCCSC(=S)Nc1ccc(Cl)c(Cl)c1`, the growth inhibition in assay [1] (setting [7]) was 47%; in assay [1] (setting [8]), 99% (active); in assay [1] (at 50.0 µM), 99.6% (active); in assay [2] (setting [7]), 10%; in assay [2] (setting [8]) it was 100% (active); in assay [2] (at 50.0 µM) it was 99.7% (active). Also, the growth inhibition is 78% (active) in assay [3] (setting [7]); 100% (active) in assay [3] (setting [8]); 99.8% (active) in assay [3] (at 50.0 µM); 44% in assay [6] (setting [7]); 99% (active) in assay [6] (setting [8]); 99.8% (active) in assay [6] (at 50.0 µM). The figures for the growth inhibition in assay [5] (setting [7]), in assay [5] (setting [8]) and in assay [5] (at 50.0 µM) were 85% (active), 99% (active) and 99.5% (active), respectively.
Consider `CCC(=O)C(C(=O)CC)c1c(OC(=O)c2ccccc2)ccc(O)c1C(=O)OC`, for which the growth inhibition in assay [1] (setting [7]) is -4%; in assay [1] (setting [8]), 30%; in assay [1] (at 50.0 µM), 30.9%; in assay [2] (setting [7]), -1%; in assay [2] (setting [8]), 16%; in assay [2] (at 50.0 µM) it was 47.9%. For the same compound, the growth inhibition in assay [3] (setting [7]) is 4%; in assay [3] (setting [8]) it was 71% (active); in assay [3] (at 50.0 µM) it was 71.4% (active); in assay [4] (setting [7]), -5%; in assay [4] (setting [8]), -5%; in assay [4] (at 50.0 µM) it was -7.45%. Moreover, the growth inhibition in assay [5] (setting [7]) was -3%; in assay [5] (setting [8]), 30%; in assay [5] (at 50.0 µM), 67%.
Turning to `O=c1nc(NC(c2ccccc2)(c2ccccc2)c2ccccc2)ccn1CCNCCn1ccc(NC(c2ccccc2)(c2ccccc2)c2ccccc2)nc1=O`, the growth inhibition in assay [1] (setting [7]) was 82% (active); in assay [1] (setting [8]), 96% (active); in assay [1] (at 50.0 µM), 87.6% (active); in assay [2] (setting [7]), 52%; in assay [2] (setting [8]) it was 97% (active); in assay [2] (at 50.0 µM), 89% (active). The growth inhibition in assay [3] (setting [7]) is 65%; in assay [3] (setting [8]) it was 98% (active); in assay [3] (at 50.0 µM), 91.5% (active); in assay [4] (setting [7]), 34%; in assay [4] (setting [8]), 97% (active); in assay [4] (at 50.0 µM) it was 89.2% (active). Also, the growth inhibition was 90% (active) in assay [5] (setting [7]), 97% (active) in assay [5] (setting [8]) and 90% (active) in assay [5] (at 50.0 µM).
As for `Clc1ccccc1NN(Cc1ccccn1)c1ccccc1Cl`, the growth inhibition is 16% in assay [1] (setting [7]); 54% in assay [1] (setting [8]); 76.5% (active) in assay [1] (at 50.0 µM); -6% in assay [2] (setting [7]); 32% in assay [2] (setting [8]); 58.7% in assay [2] (at 50.0 µM). The growth inhibition was 8% in assay [3] (setting [7]); 69% in assay [3] (setting [8]); 58.9% in assay [3] (at 50.0 µM); -14% in assay [4] (setting [7]); 50% in assay [4] (setting [8]); 57% in assay [4] (at 50.0 µM). Further, the growth inhibition was 28% in assay [6] (setting [7]); 77% (active) in assay [6] (setting [8]); 88.4% (active) in assay [6] (at 50.0 µM); 3% in assay [5] (setting [7]); 59% in assay [5] (setting [8]); 71.2% (active) in assay [5] (at 50.0 µM).

For the origin of these results see PubChem BioAssay (NCI).
